Assay results from PubChem BioAssay AID1159580 (chemical genetic matrix, 2015).
Hit rate of the full screen: of about 5,500 compounds, about 2,000 (36%) were called active. Roughly 18% stayed inconclusive and do not appear here. No stated cut-off is given here; in the data, active means normalized growth mostly below about 0.91 (no sharp cut-off); inconclusive means no clear call, values can overlap the other calls; inactive means mostly above about 0.92. The list shows a part of the results.

Experiment: chemical genetic growth profiling, strain panel (AID 1159580);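 further: tested at 20 µM; growth read once vehicle control cultures reached saturation at 30 °C; 1 = growth at the plate median or of vehicle wells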
Conditions: growth OD

Measured: normalized growth

Cc1onc(-c2ccccc2)c1C(=O)NC1C(=O)N2[C@@H]1SC(C)(C)[C@@H]2C(=O)O (some centres not stated)
inactive: S. cerevisiae deletion strains, locus YJR075W, strain HOC1, stronger effect = lower value 1.02 | S. cerevisiae deletion strains, locus YKL009W, strain mrt4, stronger effect = lower value 1.01 | S. cerevisiae deletion strains, locus YKL068W, stronger effect = lower value 1.01 | S. cerevisiae deletion strains, locus YKL085W, strain MDH1 (second series), stronger effect = lower value 1.01 | S. cerevisiae deletion strains, locus YKL085W, strain MDH1, stronger effect = lower value 1.01 | S. cerevisiae deletion strains, locus YKL160W, strain elf1, stronger effect = lower value 1.06 | S. cerevisiae deletion strains, locus YKL190W, strain CNB1, stronger effect = lower value 1.01 | S. cerevisiae deletion strains, locus YKR001C, strain vps1, stronger effect = lower value 1.01 | S. cerevisiae deletion strains, locus YKR026C, strain gcn3, stronger effect = lower value 1.02 | S. cerevisiae deletion strains, locus YKR091W, strain srl3, stronger effect = lower value 1.01 | S. cerevisiae deletion strains, locus YLL001W, strain dnm1, stronger effect = lower value 1.02 | S. cerevisiae deletion strains, locus YLL026W, stronger effect = lower value 1.01 | S. cerevisiae deletion strains, locus YLL041C, strain sdh2, stronger effect = lower value 1.01 | S. cerevisiae deletion strains, locus YLR027C, strain aat2, stronger effect = lower value 1.01 | S. cerevisiae deletion strains, locus YLR039C, strain RIC1, stronger effect = lower value 1.01 | S. cerevisiae deletion strains, locus YLR058C, strain SHM2, stronger effect = lower value 1.01 | S. cerevisiae deletion strains, locus YLR102C, strain apc9, stronger effect = lower value 1 | S. cerevisiae deletion strains, locus YLR113W, strain HOG1, stronger effect = lower value 0.975 | S. cerevisiae deletion strains, locus YLR221C, strain rsa3, stronger effect = lower value 1.03 | S. cerevisiae deletion strains, locus YLR258W, strain gsy2, stronger effect = lower value 1.02 | S. cerevisiae deletion strains, locus YLR262C, strain YPT6 (second series), stronger effect = lower value 1.05 | S. cerevisiae deletion strains, locus YLR262C, strain YPT6, stronger effect = lower value 1.04 | S. cerevisiae deletion strains, locus YLR268W, strain sec22, stronger effect = lower value 1.05 | S. cerevisiae deletion strains, locus YLR320W, strain mms22, stronger effect = lower value 1.04 | S. cerevisiae deletion strains, locus YLR330W, strain CHS5, stronger effect = lower value 1.01 | S. cerevisiae deletion strains, locus YLR342W, strain FKS1 (second series), stronger effect = lower value 1.01 | S. cerevisiae deletion strains, locus YLR342W, strain FKS1, stronger effect = lower value 1.02 | S. cerevisiae deletion strains, locus YLR357W, strain rsc2, stronger effect = lower value 1.09 | S. cerevisiae deletion strains, locus YLR370C, strain arc18, stronger effect = lower value 1.02 | S. cerevisiae deletion strains, locus YLR371W, strain rom2, stronger effect = lower value 1.01 | S. cerevisiae deletion strains, locus YLR384C, strain iki3, stronger effect = lower value 1.03 | S. cerevisiae deletion strains, locus YLR418C, strain cdc73, stronger effect = lower value 0.998 | S. cerevisiae deletion strains, locus YML016C, strain PPZ1, stronger effect = lower value 1.01 | S. cerevisiae deletion strains, locus YML032C, strain rad52, stronger effect = lower value 1.03 | S. cerevisiae deletion strains, locus YML120C, strain ndi1, stronger effect = lower value 1.02 | S. cerevisiae deletion strains, locus YML124C, strain tub3, stronger effect = lower value 1.01 | S. cerevisiae deletion strains, locus YMR058W, strain fet3, stronger effect = lower value 1.01 | S. cerevisiae deletion strains, locus YMR078C, strain ctf18, stronger effect = lower value 1.01 | S. cerevisiae deletion strains, locus YMR125W, strain sto1, stronger effect = lower value 1.02 | S. cerevisiae deletion strains, locus YMR129W, stronger effect = lower value 1.01 | S. cerevisiae deletion strains, locus YMR205C, strain PFK2, stronger effect = lower value 1.05 | S. cerevisiae deletion strains, locus YMR223W, strain ubp8, stronger effect = lower value 0.975 | S. cerevisiae deletion strains, locus YMR231W, strain pep5, stronger effect = lower value 1.02 | S. cerevisiae deletion strains, locus YMR263W, strain SAP30, stronger effect = lower value 1.01 | S. cerevisiae deletion strains, locus YMR307W, strain GAS1, stronger effect = lower value 0.981 | S. cerevisiae deletion strains, locus YNL067W, strain RPL9B, stronger effect = lower value 1.02 | S. cerevisiae deletion strains, locus YNL071W, strain lat1, stronger effect = lower value 1.01 | S. cerevisiae deletion strains, locus YNL128W, strain TEP1, stronger effect = lower value 1 | S. cerevisiae deletion strains, locus YNL153C, strain GIM3, stronger effect = lower value 1.01 | S. cerevisiae deletion strains, locus YNL183C, strain NPR1, stronger effect = lower value 0.946 | S. cerevisiae deletion strains, locus YNL209W, strain ssb2, stronger effect = lower value 1.01 | S. cerevisiae deletion strains, locus YNL233W, strain BNI4, stronger effect = lower value 1 | S. cerevisiae deletion strains, locus YNL248C, strain rpa49, stronger effect = lower value 1.01 | S. cerevisiae deletion strains, locus YNL250W, strain rad50, stronger effect = lower value 1.01 | S. cerevisiae deletion strains, locus YNL271C, strain bni1, stronger effect = lower value 1.01 | S. cerevisiae deletion strains, locus YNL298W, strain CLA4, stronger effect = lower value 1.02 | S. cerevisiae deletion strains, locus YNL307C, strain MCK1, stronger effect = lower value 1.01 | S. cerevisiae deletion strains, locus YNL322C, strain KRE1 (second series), stronger effect = lower value 1.03 | S. cerevisiae deletion strains, locus YNL322C, strain KRE1, stronger effect = lower value 1 | S. cerevisiae deletion strains, locus YNR049C, strain mso1, stronger effect = lower value 1.02 | S. cerevisiae deletion strains, locus YNR052C, strain pop2, stronger effect = lower value 1 | S. cerevisiae deletion strains, locus YOL006C, strain TOP1, stronger effect = lower value 1.02 | S. cerevisiae deletion strains, locus YOL012C, strain htz1 0.833 | S. cerevisiae deletion strains, locus YOL147C, strain pex11, stronger effect = lower value 1.01 | S. cerevisiae deletion strains, locus YOR001W, strain rrp6, stronger effect = lower value 0.971 | S. cerevisiae deletion strains, locus YOR061W, strain CKA2, stronger effect = lower value 1.01 | S. cerevisiae deletion strains, locus YOR069W, strain VPS5, stronger effect = lower value 1.01 | S. cerevisiae deletion strains, locus YOR070C, strain gyp1, stronger effect = lower value 1.02 | S. cerevisiae deletion strains, locus YOR080W, strain dia2, stronger effect = lower value 1.02 | S. cerevisiae deletion strains, locus YOR083W, strain WHI5, stronger effect = lower value 1.04 | S. cerevisiae deletion strains, locus YOR106W, strain vam3, stronger effect = lower value 1.03 | S. cerevisiae deletion strains, locus YOR136W, strain idh2, stronger effect = lower value 0.992 | S. cerevisiae deletion strains, locus YOR144C, strain elg1, stronger effect = lower value 1.01 | S. cerevisiae deletion strains, locus YOR184W, strain ser1, stronger effect = lower value 1.01 | S. cerevisiae deletion strains, locus YOR231W, strain MKK1, stronger effect = lower value 1.01 | S. cerevisiae deletion strains, locus YOR265W, strain rbl2, stronger effect = lower value 1.01 | S. cerevisiae deletion strains, locus YOR270C, strain vph1, stronger effect = lower value 1.02 | S. cerevisiae deletion strains, locus YOR290C, strain snf2, stronger effect = lower value 1.02 | S. cerevisiae deletion strains, locus YOR316C, strain cot1, stronger effect = lower value 1.01 | S. cerevisiae deletion strains, locus YPL051W, strain arl3, stronger effect = lower value 1.01 | S. cerevisiae deletion strains, locus YPL055C, strain LGE1, stronger effect = lower value 1.05 | S. cerevisiae deletion strains, locus YPL078C, strain atp4, stronger effect = lower value 1.01 | S. cerevisiae deletion strains, locus YPL106C, strain sse1, stronger effect = lower value 1.04 | S. cerevisiae deletion strains, locus YPL240C, strain hsp82, stronger effect = lower value 1.02 | S. cerevisiae deletion strains, locus YPL241C, strain CIN2, stronger effect = lower value 1.01 | S. cerevisiae deletion strains, locus YPL256C, strain CLN2, stronger effect = lower value 0.98 | S. cerevisiae deletion strains, locus YPR119W, strain clb2, stronger effect = lower value 1 | S. cerevisiae deletion strains, locus YPR141C, strain kar3, stronger effect = lower value 1.02 | S. cerevisiae deletion strains, locus YPR163C, strain tif3, stronger effect = lower value 1.02 | S. cerevisiae deletion strains, locus YPR167C, strain met16, stronger effect = lower value 1.01 | S. cerevisiae deletion strains, strain wtn01, stronger effect = lower value 1.04 | S. cerevisiae strains, strain wild type, stronger effect = lower value 1
